Measurements reported in PubChem BioAssay (NCI).
Compounds without any hit were thinned out: in the full panel of roughly 83,000, 20% have a hit.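 How to read the values: 0–100, growth inhibition (40 = 60% inhibited); 0, no net growth; -100 to 0, cell death (-40 = 40% of starting cells died; -100 = all dead).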 Values without a mark were called inactive. Activity calls are given as the source filed them. How the source made its calls: active means growth percent below 10; inactive means the rest.

Legend:
Assay in all cases: NCI-60 one-dose screen, 48 h (100 = growth as untreated, 0 = no growth, -100 = all killed)
Settings in all cases: 10 µM unless noted
EKVX NSCLC = tested on: EKVX NSCLC
SN12C renal = tested on: SN12C renal
UO-31 renal = tested on: UO-31 renal
TK-10 renal = tested on: TK-10 renal
ACHN renal = tested on: ACHN renal
CAKI-1 renal = tested on: CAKI-1 renal
A498 renal = tested on: A498 renal
CCRF-CEM leukemia = tested on: CCRF-CEM leukemia
MOLT-4 leukemia = tested on: MOLT-4 leukemia

CN=C1C=CC(=C(c2ccc(N(C)C)cc2)c2ccc(N(C)C)cc2)C=C1
growth (EKVX NSCLC): 3.72% (active)
growth (SN12C renal): -32.1% (active)
growth (UO-31 renal): -14.2% (active)
growth (TK-10 renal): -53% (active)
growth (ACHN renal): -53.4% (active)
growth (CAKI-1 renal): 9.65% (active)
growth (A498 renal): -27.4% (active)
growth (CCRF-CEM leukemia): 3.67% (active)
growth (MOLT-4 leukemia): 3.36% (active)

COc1ccc(O)c(-c2cc(-c3ccccc3)c(C#N)c(=O)[nH]2)c1
growth (EKVX NSCLC): 104%
growth (SN12C renal): 85.1%
growth (UO-31 renal): 68.2%
growth (TK-10 renal): 88.2%
growth (ACHN renal): 106%
growth (CAKI-1 renal): 95.1%
growth (A498 renal): 65.9%
growth (CCRF-CEM leukemia): 91.7%
growth (MOLT-4 leukemia): 102%

COc1ccc(/C=C2\C=C(c3ccccc3)N(CCc3ccccc3)C2=O)cc1OC
growth (EKVX NSCLC): 56.1%
growth (SN12C renal): 53%
growth (UO-31 renal): -47.5% (active)
growth (TK-10 renal): -3.91% (active)
growth (ACHN renal): -32.5% (active)
growth (CAKI-1 renal): 62%
growth (A498 renal): -75.4% (active)
growth (CCRF-CEM leukemia): 57.6%
growth (MOLT-4 leukemia): 34%

Nc1ccn(C2OC(F)(CO)C(O)C2F)c(=O)n1 (stereo unspecified)
growth (EKVX NSCLC): 81.4%
growth (SN12C renal): 36.4%
growth (UO-31 renal): 10.7%
growth (TK-10 renal): 75.8%
growth (ACHN renal): 2.4% (active)
growth (CAKI-1 renal): 35.6%
growth (A498 renal): 50.2%
growth (CCRF-CEM leukemia): 25%
growth (MOLT-4 leukemia): 18.8%

O=c1ccn(C2OC(F)(CO)C(O)C2F)c(=O)[nH]1 (stereo unspecified)
growth (EKVX NSCLC): 91.2%
growth (SN12C renal): 102%
growth (UO-31 renal): 97.1%
growth (TK-10 renal): 90.3%
growth (ACHN renal): 98.9%
growth (CAKI-1 renal): 94.3%
growth (A498 renal): 68.5%
growth (CCRF-CEM leukemia): 103%
growth (MOLT-4 leukemia): 99.8%

Clc1ccc(-c2nnc(Cn3ccnc3)o2)cc1
growth (EKVX NSCLC): 104%
growth (SN12C renal): 90.1%
growth (UO-31 renal): 87%
growth (TK-10 renal): 128%
growth (ACHN renal): 98.9%
growth (CAKI-1 renal): 82.3%
growth (A498 renal): 96.1%
growth (CCRF-CEM leukemia): 107%
growth (MOLT-4 leukemia): 96.5%

CS(=O)(=O)c1ccc(-c2nc3cc(Cl)ccc3n2CC(=O)NO)cc1
growth (EKVX NSCLC): 99.4%
growth (SN12C renal): 95%
growth (UO-31 renal): 82.4%
growth (TK-10 renal): 112%
growth (ACHN renal): 93.7%
growth (CAKI-1 renal): 93.6%
growth (A498 renal): 101%
growth (CCRF-CEM leukemia): 93.8%
growth (MOLT-4 leukemia): 94.2%

C[C@@H]1C(=O)N(C[C@@H](Cc2ccccc2)NC(=O)OCc2ccccc2)[C@]1(Cc1ccccc1)C(=O)OCc1ccccc1
growth (EKVX NSCLC): 18.1%
growth (SN12C renal): 41.7%
growth (UO-31 renal): 8.74% (active)
growth (TK-10 renal): 21.4%
growth (ACHN renal): 22.3%
growth (CAKI-1 renal): 34.8%
growth (A498 renal): -13.8% (active)
growth (CCRF-CEM leukemia): 67.3%
growth (MOLT-4 leukemia): 6.42% (active)

CC(=O)Nc1nccs1
growth (EKVX NSCLC): 92.2%
growth (SN12C renal): 97.2%
growth (UO-31 renal): 84.7%
growth (TK-10 renal): 99.9%
growth (ACHN renal): 98.1%
growth (CAKI-1 renal): 101%
growth (A498 renal): 73.6%
growth (CCRF-CEM leukemia): 96.4%
growth (MOLT-4 leukemia): 103%

CNC(=O)c1cc(Oc2ccc3nc(NC(=O)Nc4cc(C(F)(F)F)cc(C(F)(F)F)c4)sc3c2)ccn1
growth (EKVX NSCLC): -18.7% (active)
growth (SN12C renal): -18.7% (active)
growth (UO-31 renal): -69.9% (active)
growth (TK-10 renal): -54.8% (active)
growth (ACHN renal): -52.9% (active)
growth (CAKI-1 renal): -17.6% (active)
growth (A498 renal): -58.8% (active)
growth (CCRF-CEM leukemia): 7.33% (active)
growth (MOLT-4 leukemia): 0.825% (active)

CCNCCNc1cc(C2CCCC2)c(C#N)c2nc3ccccc3n12
growth (EKVX NSCLC): 38%
growth (SN12C renal): 46.3%
growth (UO-31 renal): -74.9% (active)
growth (TK-10 renal): -24.7% (active)
growth (ACHN renal): -34.7% (active)
growth (CAKI-1 renal): 39.5%
growth (A498 renal): 75.4%
growth (CCRF-CEM leukemia): -8.07% (active)
growth (MOLT-4 leukemia): -17.9% (active)

CCNCCNc1cc(-c2cccc(C(F)(F)F)c2)c(C#N)c2nc3ccccc3n12
growth (EKVX NSCLC): -89.5% (active)
growth (SN12C renal): -47% (active)
growth (UO-31 renal): -81.8% (active)
growth (TK-10 renal): -92.9% (active)
growth (ACHN renal): -100% (active)
growth (CAKI-1 renal): -70.8% (active)
growth (A498 renal): 81.4%
growth (CCRF-CEM leukemia): -12.3% (active)
growth (MOLT-4 leukemia): -33.2% (active)

COc1ccc(-c2cc(-c3cc(OC)ccc3O)[nH]c(=O)c2C#N)cc1
growth (EKVX NSCLC): 96%
growth (SN12C renal): 66.3%
growth (UO-31 renal): 44.1%
growth (TK-10 renal): 76.1%
growth (ACHN renal): 81%
growth (CAKI-1 renal): 77.6%
growth (A498 renal): 37.5%
growth (CCRF-CEM leukemia): 46.3%
growth (MOLT-4 leukemia): 32%

O=C1CSC(c2ccc(O)cc2)N1c1nnc(Cn2cnnc2)o1 (stereo unspecified)
growth (EKVX NSCLC): 99.1%
growth (SN12C renal): 85.9%
growth (UO-31 renal): 91.9%
growth (TK-10 renal): 131%
growth (ACHN renal): 108%
growth (CAKI-1 renal): 79.4%
growth (A498 renal): 99.9%
growth (CCRF-CEM leukemia): 49.1%
growth (MOLT-4 leukemia): 58.7%
